In PubChem BioAssay AID463195 (Sanford-Burnham Center for Chemical Genomics, 2010):
Hit rate of the full screen: of about 330,000 compounds, about 4,600 (1.4%) were called active. For the sample, actives were picked, then their nearest neighbours and some compounds at random. A number with no mark means an inactive call.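 The calls were made as follows: active = inhibition of 40% or more at the single tested concentration; inactive = the rest.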

Experiment: growth inhibitors of isogenic TIM10 control yeast, primary screen, counter-screen for tim10-1 yeast inhibitor project, luminescence, uHTS (AID 463195);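 also: wild-type TIM10 isogenic control strain grown at permissive 25 °C; 0% = DMSO yeast wells and 100% = minimal medium wells without yeast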
Conditions: S. cerevisiae TIM10 strain growth, BacTiter-Glo luminescence, 24 h; at 10 µM; active compounds read high

SMILES | inhibition
Cc1ccc(CN(N=Nc2nonc2N)c2nonc2N)c(C)c1 | 36.7%
CCc1ccc(S(=O)(=O)N/N=C\c2ccc([N+](=O)[O-])o2)cc1 | 14.1%
Cn1ccnc1SCC(=O)Nc1ccc2c(c1)OCCO2 | 8.81%
O=C(Nc1ccccc1F)c1ccccc1-c1ccc(C(F)(F)F)cc1 | 9.5%
COc1ccc(NC(=S)NCC2CCN(c3ccc(OC)cc3)C2)cc1 (configuration not stated) | 48% (active)
Cc1ccc(F)cc1NC(=O)N1CCCN(c2ccc(C(F)(F)F)cn2)CC1 | 21.2%
CC(CC(=O)Nc1ccccc1)n1ccnc1 (configuration not stated) | -0.308%
O=C(NC(=S)Nc1cccc2c(O)cccc12)c1cccc(Br)c1 | 20.4%
Cc1cccc(C)c1NC(=O)Nc1ccccc1-n1ccnc1 | 3.36%
CC1=C(C(=O)Nc2cc(C)ccn2)C(c2cnn(C)c2)C2=C(CC(c3ccccc3)CC2=O)N1 (configuration not stated) | 6.51%
CCCc1nc2c(c(=O)c3ccccc3n2C)c(=O)n1C1CCCCCC1 | 49.4% (active)
Cc1cc2oc(=O)cc(CN3CCN(S(=O)(=O)c4cccs4)CC3)c2cc1C(C)C | -1.14%
O=S(=O)(NC1CC1)c1ccc2c3c(cccc13)CC2 | 18.4%
CC(=O)N1c2ccccc2N(Cc2ccc([N+](=O)[O-])cc2)C(=O)C1(C)C | 27.8%
CCCCC1(C(=O)OCC)NC(c2ccc(O)cc2)C2C(=O)N(c3ccccc3)C(=O)C21 (configuration not stated) | 58.8% (active)
O=C(Nc1nnc(SCc2c(Cl)cccc2Cl)s1)c1cccc([N+](=O)[O-])c1 | -29.2%
Cc1cc[n+](-c2[nH]c(=O)sc2/C=N/NC(=O)c2ccccc2[O-])cc1C | 2.83%
Cc1nc(-c2ccccc2)sc1C(=O)/C=C/N(C)C | 7.98%
Cc1ccccc1S(=O)(=O)Cc1ccc(C(=O)NCCN2CCCCC2C)o1 (configuration not stated) | -4.28%

SMILES | inhibition
Oc1ccc(-c2cccc(-c3ccc(O)cc3)c2)cc1 | -32.3%
CC(=O)Nc1ccc(Nc2c([N+](=O)[O-])cc(S(C)(=O)=O)cc2[N+](=O)[O-])cc1 | -6.6%
Cc1ccc2nc(N3CCN(C(=O)c4ccco4)CC3)sc2c1 | -6.8%
CCCCNC(=O)C1CCC(=O)N1CCc1ccccc1 (configuration not stated) | -1.71%
COCCNC(=O)C(OC(=O)c1cccs1)c1ccc(F)cc1 (configuration not stated) | 10.9%
CCc1ccc(OCC(=O)NCC(c2ccc(Cl)cc2)N2CCCCC2)cc1 (configuration not stated) | 42.7% (active)
C[C@H]1CN([C@@H](C)CO)C(=O)Cc2cc(NS(C)(=O)=O)ccc2O[C@@H]1CN(C)CC1CC1 | -6.97%
O=C(/C=C/c1cc2c(cc1Br)OCO2)NCc1ccc(Cl)cc1 | -5.07%
COC(=O)c1ccc(OC(=O)c2nn(C)cc2Cl)c(OC)c1 | 8.9%
COc1ccc(NC(=O)/C(Cl)=C(/Cl)S(=O)Cc2ccc(C)cc2)cn1 (configuration not stated) | 57.6% (active)
O=C(O)c1ccc(N/N=C/c2cn(-c3ccccc3)nc2-c2cccs2)cc1 | 56.3% (active)
COc1ccc(CCNC(=O)COC(=O)Cc2cccc(F)c2)cc1 | 7.57%
CCc1nc2sc(C(=O)O)c(N)c2c2c1CCCC2 | -94.9%
Cc1ccc(-c2noc(CCC(=O)Nc3ccccc3N3CCN(C)CC3)n2)cc1 | 10.4%
CSC(=S)N/N=C/c1c[nH]c2ccccc12 | 43.5% (active)
COc1ccc(CN(C(=O)CSc2nnc(-c3ccc(OC)c(OC)c3)o2)c2ccc(F)cc2)cc1 | 40.5% (active)
Cc1cccc(-n2c(SCC(N)=O)nc3c(c2=O)C2(CCCCC2)Cc2ccccc2-3)c1 | 12.4%
COc1ccc(N2CC(C(=O)NCCS(=O)(=O)N3CCN(c4ccccc4)CC3)CC2=O)cc1 (configuration not stated) | -13.2%
